This is a sample that favours compounds with a hit; in the whole collection about 7.5% have one here.
SMN2 splice up – qHTS Assay for Enhancers of SMN2 Splice Variant Expression | HEK293 SMN2-luciferase splicing reporter, luminescence, 30-36 h | Potency, µM (titrated, usually from 46.1 µM), most hits filed as activators | 210,000 compounds, 2.8% hits | AID 1458, 2008; further: nearly all actives have a fitted effect of over 55% in size
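HEK293 cells carry an SMN2 […]–luciferase reporter in which exon 7 inclusion puts luciferase in frame. Cells were plated 10-12 h before compound addition, then incubated 30-36 h at 37C. ONE-Glo luminescence was read; sodium butyrate at 4.5 mM final served as control.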
ELG1 genotoxic – qHTS screen for small molecules that induce genotoxicity in human embryonic kidney (HEK293T) cells expressing luciferase-tagged ELG1; 330,000 compounds, 1.3% hits; HEK293T ELG1-luciferase reporter, luminescence, 16 h; Potency, µM (series often up to 46 µM), usual class: activators; further: nearly all actives have a fitted effect of over 60% in size
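Quantitative HTS format in 1536-well plates. HEK293T ELG1-luciferase reporter cells receive test compound and are incubated 16 hr at 37 °C, 5% CO2; ONE-Glo added, 30 min room temperature, then luminescence read.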
KinaseGlo FLuc – Counterscreen for Luciferase (Kinase-Glo TM) Inhibition; AID 1379, 2008; Potency, µM (highest dose often 38.3 µM), most hits filed as inhibitors; 200,000 compounds, 0.28% hits; Kinase-Glo luciferase, ATP luminescence, 8 min; Luciferin 4-monooxygenase (Photuris pensylvanica), Q27757; further: nearly all actives have a fitted effect of over 60% in size
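Recombinant Kinase-Glo luciferase, 10 uM ATP (linear range), luciferin; imidazole pH 7.2 / KCl / MgCl2 / Tween / BSA buffer; 8 min RT; luminescence.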
Rab9 promoter act – qHTS Assay for Rab9 Promoter Activators. Huh7 Rab9 promoter-luciferase reporter, luminescence, 24 h. Potency, µM (highest dose often 9.22 µM), most hits filed as activators. 320,000 compounds, 2.8% hits; further: nearly all actives have a fitted effect of over 60% in size
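Huh7 cells stably carrying a Rab9 promoter-luciferase reporter, 1500 cells per well in OP-MEM I with 10% FBS, treated with compound 24 hours at 37C. Luciferase activity read by luminescence after 10 minutes with Amplite reagent.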
NPC1 promoter act – qHTS Assay for NPC1 Promoter Activators; Potency, µM (highest dose often 9.22 µM), usual class: activators; 320,000 compounds, 2.4% hits; Huh7 NPC1 promoter luciferase reporter, 24 h; further: nearly all actives have a fitted effect of over 60% in size
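NPC1 promoter–luciferase Huh7 cells; 24 h compound; luminescence.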
FLuc modulator – qHTS profiling assay for firefly luciferase inhibitor/activator using purifed enzyme and Km concentrations of substrates (counterscreen for miR-21 project); Luciferin 4-monooxygenase (Photinus pyralis), P08659; Potency, µM (series often up to 57.5 µM), hits mostly inhibitors; 360,000 compounds, 6.9% hits; purified FLuc, Km substrates, luminescence inhibition; AID 588342, 2011; further: nearly all actives have a fitted effect of over 55% in size
Target sequence (P08659 whole entry, looked up): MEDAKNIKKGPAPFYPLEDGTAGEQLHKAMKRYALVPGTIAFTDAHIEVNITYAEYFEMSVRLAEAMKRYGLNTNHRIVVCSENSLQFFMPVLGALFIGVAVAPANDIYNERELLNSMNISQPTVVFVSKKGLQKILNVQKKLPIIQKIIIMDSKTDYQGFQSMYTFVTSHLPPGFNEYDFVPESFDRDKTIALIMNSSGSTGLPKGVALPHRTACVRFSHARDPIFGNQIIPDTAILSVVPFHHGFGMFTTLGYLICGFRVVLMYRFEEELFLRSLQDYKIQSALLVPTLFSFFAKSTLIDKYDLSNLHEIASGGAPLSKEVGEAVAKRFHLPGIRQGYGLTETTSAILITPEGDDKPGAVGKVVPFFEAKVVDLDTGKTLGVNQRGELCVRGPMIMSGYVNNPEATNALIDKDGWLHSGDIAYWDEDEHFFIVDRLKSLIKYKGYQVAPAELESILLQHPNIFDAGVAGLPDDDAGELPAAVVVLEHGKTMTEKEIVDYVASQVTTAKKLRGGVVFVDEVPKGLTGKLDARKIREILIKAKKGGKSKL
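Biochemical qHTS of compounds, final roughly 60 µM downward over six points, against 10 nM purified firefly luciferase using Km concentrations of substrates (10 uM D-luciferin, 10 uM ATP) in Tris acetate pH 7.5 buffer; luminescence output.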
Hits are given with their value; n = inactive; u = inconclusive; x = no result given; ! = not confirmed by another sample; [ ] = dose if it differs, or a comment. The call rests on the fitted dose curve; in most records, active means well fitted curve in the direction sought with a large enough effect; inconclusive means small, poorly fitted or top-dose-only effect, or another doubt; inactive means no such curve, though single readings can be large; an effect the other way counts as inactive or inconclusive.

SMILES	SMN2 splice up	ELG1 genotoxic	KinaseGlo FLuc	Rab9 promoter act	NPC1 promoter act	FLuc modulator
CC(/C=N/NC(=O)c1cc(C2CC2)[nH]n1)=C\c1ccccc1	x	n	x	n	n	u
Cc1cc(C)n(C(=O)c2cc3c(s2)CCCC3)n1	n	n	n	n	n	24µM
Cc1ccc(-n2c(C)cc(C(=O)CSc3nncs3)c2C)cc1	n	u	n	0.5µM	1µM	3µM
COc1c(C)cccc1C(=O)Nc1ccc(-c2nc3ccccc3s2)c(Cl)c1	n	x	x	x	x	n
CCN(CC)CCCNC(=O)C(C)n1nc(C)n2c(cc3occc32)c1=O (stereo unspecified)	n	x	x	x	x	n
O=C(N/N=C/c1ccccn1)c1ccc([N+](=O)[O-])cc1	n	n	n	n	n	19µM
CCOC(=O)c1c(C)[nH]c(C(=O)COC(=O)CNC(=O)C2CCCCC2)c1C	u	n	n	n	n	3µM
O=C(COc1ccc(Cl)cc1Cl)NNC(=S)Nc1ccc(F)cc1	x	n	x	n	n	16.9µM
Cc1cc(/C=C(\C#N)C(=O)NCc2ccco2)c(C)n1-c1cccnc1	x	u	x	u	u	15µM
COc1ccc2nc(NC(=O)c3cccc(OCc4c(C)noc4C)c3)sc2c1	n	n	n	n	n	1.5µM
COC(=O)c1cn(NC(=O)C2CCCCC2)c(=O)c2ccccc12	n	n	n	6.3µM	n	n
Cc1ccc(C(=O)/C=C/c2ccc(-c3ccccc3[N+](=O)[O-])o2)cc1	n	n	n	n	u	19µM
Cc1cccc(C(=O)Nc2cc(-c3nc4cccnc4s3)ccc2C)c1	x	x	x	x	x	n
Cc1ccc(C(=O)NC2=NCCS2)cc1	x	u	x	3.55µM	2.82µM	10.7µM
O=C(CSc1nnc(NC(=O)C2CCC2)s1)NC1CC1	n	n	n	n	n	n
CCn1c(-c2cc(-c3ccc(OC(C)C)cc3)nc3ccccc23)n[nH]c1=S	n	n	n	u	u	0.6µM
CCCOc1cccc(C(=O)Nc2ccc(Br)cc2F)c1	12.6µM	u	n	u	u	2.69µM
O=c1cc(CN2CCOCC2)c2cc(Cl)ccc2o1	x	n	x	n	n	n
O=C(c1ccc(Cl)c([N+](=O)[O-])c1)N1CCN(S(=O)(=O)c2ccc(Cl)cc2)CC1	x	n	x	n	n	n
COc1ccc(-n2c(CCC(=O)O)ccc2-c2ccccc2)c(OC)c1	n	x	x	x	x	u
Cc1ccccc1NC(=O)CSc1nc2c(oc3ccccc32)c(=O)n1Cc1ccco1	n	x	x	x	x	n
Cc1ccc(-n2[nH]c(=O)c3cccnc32)cc1	n	n	n	n	n	n
O=C(N/N=C\c1ccco1)Nc1cccc(Cl)c1	10µM	u	n	2.5µM	3.2µM	19µM
COc1cc(/C=N/Nc2nncc3ccccc23)cc(OC)c1OC	x	u	x	u	1.6µM	8.5µM
COc1ccccc1NC(=O)CCCC(=O)OCC(=O)c1ccc(F)cc1	x	n	x	n	n	n
SMILES	SMN2 splice up	ELG1 genotoxic	KinaseGlo FLuc	Rab9 promoter act	NPC1 promoter act	FLuc modulator
Cc1cccc(C(=O)N[C@H](C(=O)NCCc2ccc(Cl)cc2)C(C)C)c1	x	n	x	n	n	n
CCc1c(C(=O)NNC(=S)NCCc2ccccc2)csc1C	n	n	n	n	n	n
O=C(Nc1nc2ccccc2[nH]1)c1ccc(Cl)c([N+](=O)[O-])c1	13µM	u	n	n	n	u
COc1ccccc1-n1nc(-c2ccccc2)c2cnc3c(F)cc(F)cc3c21	n	x	x	x	x	n
O=C(/C=C/c1ccc2c(c1)OCCCO2)c1ccc2ccccc2c1O	n	u	n	u	3.16µM	2.69µM
COc1cccc(C(=O)OCC(=O)N2CCc3ccccc3C2)c1	x	n	x	x	x	x
Cc1ccc(NC(=O)CN(c2ccc(Cl)cc2)S(=O)(=O)c2cc([N+](=O)[O-])ccc2Cl)c(C)c1	n	n	n	n	n	n
S=C(NCCc1ccccc1)NC1CCCCCC1	13µM	8.2µM	n	3.2µM	2.5µM	11µM
Cc1ccc(C(=O)N/C(N)=N/c2nc3ccccc3o2)cc1	n	u	n	u	u	n
Cc1cc(=O)oc2ccc(OCC(=O)NCc3ccco3)cc12	n	n	n	n	n	n
Cc1ccc(C(=O)Nc2ccc(Oc3cccc(C(F)(F)F)c3)nc2)cc1	x	n	x	n	n	n
Cc1cccc(NC(=O)c2cc(-c3cc(C)ccc3O)n[nH]2)c1	x	u	x	u	1.1µM	3µM
COc1c(C(=O)Nc2nccs2)ccc2ccccc12	x	u	x	u	1.78µM	3.01µM
COc1ccc(/C(C)=N\NC(=O)c2ccc3c(c2)OCO3)cc1OC	n	n	n	n	n	u
COCCCn1c(C)cc(C(=O)COC(=O)C23CC4CC(CC(O)(C4)C2)C3)c1C	x	u	x	0.63µM	u	u
CCOC(=O)c1c(C)[nH]c(C)c1S(=O)(=O)N1CCC(C(=O)NCc2ccc(N(C)C)cc2)CC1	x	x	x	x	x	n
C/C(=N\N=C(/N)c1nonc1N)c1ccc2c(c1)OCO2	x	u	x	0.891µM	0.631µM	2.69µM
O=C(NCc1cccnc1)c1cnc2n(c1=O)CCS2	n	n	n	n	n	n
CC(=O)NCCCc1nc2ccccc2n1Cc1c(F)cccc1Cl	x	n	x	n	n	n
CC(=O)Nc1ccc(-c2csc(NC(=O)C3CC(=O)N(c4ccc5c(c4)OCCO5)C3)n2)cc1 (stereo unspecified)	x	n	x	n	n	n
C=CCOc1c(Br)cc(/C=N/n2c(CC)n[nH]c2=S)cc1Br	n	n	n	n	n	n
CCOC(=O)CNc1c(-c2ccc(OC)cc2)nc2ccc(Cl)cn12	u	u	n	n	n	8.5µM
CCCCc1ccc(NC(=O)COc2cccc3c(=O)n(C)ccc23)cc1	x	x	x	x	x	n
Cc1nc(NC(=O)c2ccccc2)sc1-c1csc(Nc2cccc(F)c2)n1	n	n	n	n	n	13.5µM
O=C(/C=C/c1ccco1)Nc1cccc2cccnc12	u	u	n	n	n	15µM
SMILES	SMN2 splice up	ELG1 genotoxic	KinaseGlo FLuc	Rab9 promoter act	NPC1 promoter act	FLuc modulator
COc1ccc(-c2nc(=S)[nH][nH]2)cc1	n	n	n	n	n	n
Cc1ccc(/C=N/n2c(-c3ccco3)n[nH]c2=S)cc1	x	n	x	n	n	n
CC[n+]1c(/C=C/c2ccc(OC)c(OC)c2)ccc2ccccc21	x	10µM	x	n	n	3.4µM
c1ccc2nc3c(nc2c1)OCC1CCCCN31 (stereo unspecified)	x	u	x	2.5µM	4.5µM	3.8µM
CC1=C(C(=O)NCc2cccc(Cl)c2)C2(CCCCCC2)OC1=O	x	x	x	x	x	n
CN(Cc1ccco1)S(=O)(=O)c1csc(C(N)=O)c1	x	n[9.26 µM]	x	n	n	n
Cc1ccc(NC(=S)N(Cc2ccco2)C2CCN(C(C)C)CC2)cc1	n	n	n	n	n	n

Assay outcomes (PubChem)
